We go through 64 compounds from the antibiotic and cytotoxicity screens of Wong et al. (2023).

Among all 39,000 compounds or so, about 3,300 (8.5%) were called active. This is one part of a sample in which actives are shown more often than they occur.

The subject of the assay is HepG2. The experiment in a line: cytotoxicity call (relative viability < 0.9). The following applies: 10 µM.
On to `C[C@@H]1CCCCO[C@@H](CN(C)Cc2ccccc2)[C@H](C)CN([C@@H](C)CO)C(=O)c2cc(NS(=O)(=O)c3ccc(F)cc3)ccc2O1`, for which the cytotoxicity call is “inactive”.
In the case of `C[C@H](CO)N1C[C@H](C)[C@@H](CN(C)Cc2ccc3c(c2)OCCN3C)OCc2ccccc2-c2c(n(C)c3ccccc23)C1=O` it was “inactive”; in that of `C[C@@H]1CN([C@@H](C)CO)C(=O)c2cc(NC(=O)Cc3ccccc3)ccc2O[C@H]1CN(C)S(=O)(=O)c1ccccc1`, “inactive”.
`Cc1noc(C)c1S(=O)(=O)Nc1ccc2c(c1)CC(=O)N([C@H](C)CO)C[C@@H](C)[C@H](CN(C)C(=O)Nc1ccccc1)O2`: the cytotoxicity call was “inactive”.
Regarding `O=C1c2c(O)cccc2Cc2cccc(O)c21`, the cytotoxicity call was “inactive”.
As for `O=C(C[C@H]1CC[C@@H]2[C@H](COC[C@@H](O)CN2C(=O)c2ccccc2F)O1)N1CCN(c2ccccc2)CC1`, the cytotoxicity call was “inactive”.
The value for `COc1ccc(CN(C)C[C@H]2OCCCC[C@H](C)Oc3ccc(NS(=O)(=O)c4ccc(OC)cc4)cc3C(=O)N([C@@H](C)CO)C[C@@H]2C)cc1` was “inactive”; that for `C[C@H]1CN([C@@H](C)CO)S(=O)(=O)c2ccc(C#CCN(C)C)cc2O[C@@H]1CN(C)Cc1ccc2c(c1)OCO2` was “inactive”.
In the case of `CSCC[C@H]1NC(=O)NC1=O` it was “inactive”; in that of `C[C@@H]1CCCCO[C@H](CN(C)C(=O)Nc2ccc(C(F)(F)F)cc2)[C@H](C)CN([C@H](C)CO)C(=O)c2cc(NS(=O)(=O)c3cccs3)ccc2O1`, “inactive”.
The value for `C[C@H]1CN([C@@H](C)CO)C(=O)c2cc(NC(=O)Cn3cnnn3)ccc2O[C@@H]1CN(C)S(=O)(=O)c1ccc(F)cc1` was “inactive”.
With `C[C@@H]1CN([C@H](C)CO)S(=O)(=O)c2ccc(C3=CCCCC3)cc2O[C@@H]1CN(C)C(=O)C1CCOCC1`, the cytotoxicity call is “inactive”.
As to `COc1ccc(CCN(C)CCCOc2ccc(S(=O)(=O)c3c(C(C)C)cn4ccccc34)cc2)cc1OC`, the cytotoxicity call is “active”.
For `C[C@@H]1CN([C@@H](C)CO)C(=O)c2ccccc2-c2ccccc2CO[C@H]1CN(C)Cc1ccccc1C(F)(F)F`, the cytotoxicity call is “inactive”.
The value for `COc1ccc(S(=O)(=O)N(C)C[C@@H]2Oc3ccc(NS(=O)(=O)c4c(C)noc4C)cc3C(=O)N([C@@H](C)CO)C[C@H]2C)cc1` was “inactive”; that for `C[C@@H]1CN([C@H](C)CO)C(=O)Cc2cc(NC(=O)CCN3CCOCC3)ccc2O[C@@H]1CN(C)Cc1ccncc1` was “inactive”.
Consider `O=C(NCCNS(=O)(=O)c1cccc2nonc12)[C@H]1COc2ccccc2O1`, for which the cytotoxicity call is “inactive”.
With `COc1cccc(S(=O)(=O)Nc2ccc3c(c2)[C@@H]2C[C@H](CC(=O)N4CCCCC4)O[C@@H](CO)[C@@H]2O3)c1`, the cytotoxicity call was “inactive”.
In the case of `CN(C)C(=O)C[C@@H]1CC[C@H]2[C@H](COc3ccc(NS(=O)(=O)c4cccc(F)c4)cc3C(=O)N2C)O1` it was “inactive”.
The value for `C[C@@H]1CCCCO[C@H](CN(C)C(=O)Cc2ccccc2)[C@@H](C)CN([C@@H](C)CO)C(=O)c2cc(NC(=O)Nc3ccc(C(F)(F)F)cc3)ccc2O1` was “inactive”.
With `C[C@H]1CCCCO[C@@H](CN(C)S(=O)(=O)c2cn(C)cn2)[C@@H](C)CN([C@@H](C)CO)C(=O)c2cc(NC(=O)Nc3ccc(C(F)(F)F)cc3)ccc2O1`, the cytotoxicity call was “active”.
As to `C[C@@H]1CN([C@@H](C)CO)C(=O)c2cc(NC(=O)CCC(F)(F)F)ccc2O[C@@H](C)CCCCO[C@@H]1CN(C)C(=O)Nc1cccc2ccccc12`, the cytotoxicity call was “inactive”.
In the case of `CCCCCCCCCCCCCCCC(=O)OC[C@@H](NC(=O)C(Cl)Cl)[C@H](O)c1ccc([N+](=O)[O-])cc1` it was “inactive”.
The value for `C[C@@H]1CCCCO[C@@H](CN(C)Cc2ccc(Cl)c(Cl)c2)[C@H](C)CN([C@H](C)CO)C(=O)c2cc(NC(=O)C3CCCCC3)ccc2O1` was “active”; that for `CN1CCN(C(=O)C[C@@H]2C=C[C@@H](NC(=O)c3ccc4c(c3)OCO4)[C@H](CO)O2)CC1` was “inactive”; that for `COc1ccc(NC(=O)Nc2ccc3c(c2)C(=O)N([C@H](C)CO)C[C@@H](C)[C@H](CN(C)S(=O)(=O)c2ccc(OC)cc2)OCCCC[C@H](C)O3)cc1` was “inactive”.
Take `Nc1nccs1`: the cytotoxicity call is “inactive”.
The value for `C[C@H](CO)N1C[C@H](C)[C@H](CN(C)Cc2ccc(C(F)(F)F)cc2)Oc2ccc(NC(=O)CCC(F)(F)F)cc2CC1=O` was “inactive”; that for `C[C@@H]1CN([C@@H](C)CO)C(=O)c2cc(NC(=O)Cn3cnnn3)ccc2O[C@H]1CN(C)Cc1ccc(Oc2ccccc2)cc1` was “inactive”; that for `O=C(CN1CCOCC1)N[C@H]1CC[C@H](CCNC(=O)C2CCC2)O[C@H]1CO` was “inactive”.
As for `OCc1cccc(CO)c1F`, the cytotoxicity call was “inactive”.
In the case of `COc1ccc([Si](C)(C)[C@@H]2[C@@H](CC(=O)N3Cc4ccccc4C[C@H]3CO)O[C@]3(C(=O)N(C)c4c(Br)cc(C)cc43)[C@H]2C)cc1` it was “inactive”; in that of `C[C@@H]1CN([C@@H](C)CO)C(=O)c2cc(NS(=O)(=O)c3ccc(Cl)cc3)ccc2O[C@@H](C)CCCCO[C@H]1CN(C)Cc1ccc(C(F)(F)F)cc1`, “active”; in that of `C[C@H]1CN([C@@H](C)CO)C(=O)CCCn2nncc2CO[C@@H]1CN(C)C(=O)CCCN(C)C`, “inactive”.
In the case of `C[C@H]1CN([C@@H](C)CO)C(=O)Cc2cc(NC(=O)Cn3cnnn3)ccc2O[C@H]1CN(C)Cc1ccc(-c2ccccc2)cc1`, the cytotoxicity call was “inactive”.
In the case of `CSc1nc2nc(N)nc(N)c2s1` it was “inactive”; in that of `COc1ccc(NC(=O)Nc2ccc3c(c2)C(=O)N([C@H](C)CO)C[C@@H](C)[C@H](CN(C)CC2CC2)OCCCC[C@H](C)O3)cc1`, “inactive”; in that of `CC(C)NC(=O)N(C)C[C@H]1OCCCC[C@@H](C)Oc2ccc(NS(C)(=O)=O)cc2C(=O)N([C@@H](C)CO)C[C@H]1C`, “inactive”.
In the case of `C[C@H]1CN([C@@H](C)CO)S(=O)(=O)c2ccc(C#CC3(O)CCCC3)cc2O[C@H]1CN(C)C(=O)Nc1ccccc1`, the cytotoxicity call was “inactive”.
With `COc1ccc(CN(C)C[C@@H]2OCCCC[C@@H](C)Oc3ccc(NC(=O)Nc4ccc(OC)cc4)cc3C(=O)N([C@@H](C)CO)C[C@@H]2C)cc1`, the cytotoxicity call was “active”.
In the case of `CCOC(=O)c1c(C)cc(O)cc1O` it was “inactive”; in that of `O=C1N[C@@H](Cc2c[nH]c3ccccc23)COC(=O)[C@@H](Cc2ccc(F)cc2)CCC=CC[C@H]1CC(=O)N(CCO)Cc1ccccc1`, “inactive”.
Regarding `C[C@H]1CN([C@@H](C)CO)C(=O)c2cc(NS(=O)(=O)c3ccccc3)ccc2O[C@@H]1CN(C)Cc1ccc(Cl)c(Cl)c1`, the cytotoxicity call is “inactive”.
In the case of `C[C@@H]1CN([C@@H](C)CO)C(=O)Cc2cc(NC(=O)C3CCCCC3)ccc2O[C@H]1CN(C)Cc1ccc(Cl)c(Cl)c1` it was “inactive”; in that of `CC(=O)NCCCC[C@@H]1NC(=O)[C@@H]2C[C@H](C(=O)NCCCCCCN(C)C)[C@H](c3ccc(O)cc3)N2C1=O`, “inactive”.
Take `COC(=O)[C@H](Cc1ccccc1)N1CC2=C[C@@H]([C@@H](O)CCn3cc(C(=O)NO)nn3)n3c(=O)n(C)c(=O)n3[C@@H]2[C@@H](C2CC2)O1`: the cytotoxicity call is “inactive”.
In the case of `CC(=O)[C@]1(N)Cc2c(O)c3c(c(O)c2[C@@H](O[C@H]2C[C@H](O)[C@H](O)CO2)C1)C(=O)c1ccccc1C3=O` it was “active”; in that of `C[C@H](CO)N1C[C@H](C)[C@@H](CN(C)Cc2ccc(-c3ccccc3)cc2)Oc2ccc(NC(=O)Nc3cccc4ccccc34)cc2CC1=O`, “inactive”; in that of `C[C@@H]1CN([C@@H](C)CO)C(=O)c2cc(NC(=O)Nc3ccc(F)cc3)ccc2O[C@@H](C)CCCCO[C@@H]1CN(C)Cc1ccc2c(c1)OCO2`, “active”.
Take `C[C@H]1CCCCO[C@@H](CN(C)Cc2ccncc2)[C@@H](C)CN([C@@H](C)CO)C(=O)c2cc(NC(=O)CCC(F)(F)F)ccc2O1`: the cytotoxicity call was “inactive”.
In the case of `C[C@@H]1CN([C@@H](C)CO)C(=O)c2cc(NC(=O)Nc3cccc4ccccc34)ccc2O[C@H]1CN(C)Cc1ccc(Oc2ccccc2)cc1` it was “inactive”; in that of `COCC(=O)Nc1ccc2c(c1)C(=O)N(C)C[C@H](OC)[C@@H](C)CN(Cc1ccccc1OC)[C@@H](C)CO2`, “inactive”.
The value for `COc1ccc(S(=O)(=O)N(C)C[C@H]2OCCCC[C@@H](C)Oc3ccc(NC(=O)Nc4ccc(C(F)(F)F)cc4)cc3C(=O)N([C@@H](C)CO)C[C@H]2C)cc1` was “active”.
In the case of `COc1ccc(S(=O)(=O)N2C[C@@H](O)COC[C@@H]3O[C@@H](CC(=O)NCc4ccc(Cl)c(Cl)c4)CC[C@H]32)cc1` it was “active”.
As for `COc1ccc(S(=O)(=O)Nc2ccc3c(c2)CC(=O)N([C@@H](C)CO)C[C@@H](C)[C@H](CN(C)Cc2ccc(Cl)c(Cl)c2)O3)cc1`, the cytotoxicity call is “inactive”.
In the case of `Cc1ccc(S(=O)(=O)N(C)C[C@H]2Oc3c(NS(=O)(=O)c4ccc(F)cc4)cccc3C(=O)N([C@H](C)CO)C[C@@H]2C)cc1` it was “inactive”.
Consider `C[C@@H]1CN([C@H](C)CO)C(=O)Cc2cc(NC(=O)Nc3ccc4c(c3)OCO4)ccc2O[C@H]1CN(C)Cc1ccc(Oc2ccccc2)cc1`, for which the cytotoxicity call was “inactive”.
Take `Cc1noc(C)c1NC(=O)N(C)C[C@H]1Oc2ccc(NC(=O)Cn3cnnn3)cc2C(=O)N([C@@H](C)CO)C[C@@H]1C`: the cytotoxicity call was “inactive”.
As for `C[C@@H]1CCCCO[C@@H](CN(C)S(=O)(=O)c2ccc(Cl)cc2)[C@@H](C)CN([C@@H](C)CO)C(=O)c2cc(NC(=O)NC3CCCCC3)ccc2O1`, the cytotoxicity call is “active”.
With `CN(C)C(=O)c1ccc(-c2ccc3n(c2=O)C[C@H]2[C@H](CO)[C@@H](C(=O)NCCc4ccccc4)N[C@@H]32)cc1`, the cytotoxicity call was “inactive”.
In the case of `CN1CCN(C(=O)C[C@@H]2C=C[C@@H](NC(=O)Nc3ccccc3F)[C@H](CO)O2)CC1`, the cytotoxicity call is “inactive”.
On to `CCC1(O)CC2CN(CCc3c([nH]c4ccccc34)C(C(=O)OC)(c3cc4c(cc3OC)N(C)C3C(O)(C(=O)OC)C(OC(C)=O)C5(CC)C=CCN6CCC43C65)C2)C1.O=S(=O)(O)O` (stereo not drawn), for which the cytotoxicity call was “active”.
Consider `C[C@@H]1CN([C@@H](C)CO)C(=O)c2ccccc2-c2ccccc2CO[C@@H]1CN(C)S(=O)(=O)c1cn(C)cn1`, for which the cytotoxicity call was “inactive”.
Consider `CC1=CC[C@H](C(C)(C)O)CC1`, for which the cytotoxicity call is “inactive”.
